# According to PubChem BioAssay (NCATS):
# Records with an inconclusive call do not appear. Calls of active or inactive are those of the source. Unless noted, calls follow the shape of the dose curve; as a rule, active = well fitted curve in the direction sought with a large enough effect; inconclusive = small, poorly fitted or top-dose-only effect, or another doubt; inactive = no such curve, though single readings can be large; an effect the other way counts as inactive or inconclusive.
# Columns and labels:
# [1] = qHTS to identify inhibitors of the type 1 interferon - major histocompatibility complex class I in skeletal muscle: primary screen against the NCATS Mechanism Interrogation Plate v5.0 (MIPE) Libary (AID 1347411); also: nearly all actives have a fitted effect of over 65% in size; also: potency is read from the fitted curve at half-maximal effect;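 as to activity change, negative = inhibition: plate controls were vehicle for no effect and reference inhibitor for full effect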
# Summary of the method: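 Immortalized human C25cl48 myoblasts with HiBit knocked into endogenous HLA-B*08:01 were stimulated with 4.0 ng/ml IFN-beta and exposed to compounds (11-point 1:3 titration, top 46 uM final) for 24 hrs at 37 C; HiBiT lytic luminescence measured.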
# [2] = Primary qHTS for inhibitors of nuclear receptor binding SET domain protein 2 (NSD2) in an isogenic RCH-ACV NSD2 p.E1099K mutant (9B) (AID 1645876); also: nearly all actives have a fitted effect of over 70% in size; also: potency is read from the fitted curve at half-maximal effect; as to activity change, negative = viability loss: % is scaled to controls: 0 for no effect and ±100 for the full control effect
# [3] = biological target: Phospholipid hydroperoxide glutathione peroxidase GPX4 (Homo sapiens) (UniProt P36969); assay: Primary qHTS Assay for Inhibitors of Recombinant Selenoprotein Glutathione Peroxidase 4 (GPX4) (AID 1845192); settings: outcome: dose series up to 50 µM unless noted; also: nearly all actives have a fitted effect of over 65% in size; as to activity change, negative = inhibition: series mostly up to about 50 µM; % is scaled to controls: 0 for no effect and ±100 for the full control effect
# Sequence of Phospholipid hydroperoxide glutathione peroxidase GPX4 (Homo sapiens) (P36969 whole entry, looked up): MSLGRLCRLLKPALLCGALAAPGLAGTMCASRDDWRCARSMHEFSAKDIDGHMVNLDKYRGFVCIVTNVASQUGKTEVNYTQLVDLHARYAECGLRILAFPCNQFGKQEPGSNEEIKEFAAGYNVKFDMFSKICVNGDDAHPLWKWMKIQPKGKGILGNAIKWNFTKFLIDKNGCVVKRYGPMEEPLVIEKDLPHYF
# Summary of the method: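 GR-coupled readout: 100 nM GR, 1 mM GSH, 0.5 mM NADPH; NADPH fluorescence (ex 340/em 450 nm) read at t=0 and after 15 min RT. GPX4 200 nM, preincubated 30 min with compound; substrate 0.5 mM CHP.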
# [4] = qHTS drug screen for cell cycle checkpoint inhibitors in PARPi-resistant BRCA-mutant ovarian cancer cell lines. (AID 1963452; calls by dose curve; also: potency is read from the fitted curve at half-maximal effect); settings: PEO1/OlaR viability, CellTiter-Glo luminescence, 96 h; for Z-AUC: stronger effect = lower value
# Summary of the method: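 PEO1, PEO4 and PEO1/OlaR ovarian cancer cells, 600 per well, exposed 96 h at 37C to a dilution series. Viability read by CellTiter-Glo luminescence, normalized to DMSO and empty wells; activity summarized as Z-AUC.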
# [5] = biological target: Glutathione peroxidase 1 (Homo sapiens) (UniProt P07203); assay: Primary qHTS Assay for Inhibitors of Recombinant Selenoprotein Glutathione Peroxidase 1 (GPX1) (AID 1845191); also: nearly all actives have a fitted effect of over 65% in size; also: potency is read from the fitted curve at half-maximal effect; as to activity, negative = inhibition: % is scaled to controls: 0 for no effect and ±100 for the full control effect
# Sequence of Glutathione peroxidase 1 (Homo sapiens) (P07203 whole entry, looked up): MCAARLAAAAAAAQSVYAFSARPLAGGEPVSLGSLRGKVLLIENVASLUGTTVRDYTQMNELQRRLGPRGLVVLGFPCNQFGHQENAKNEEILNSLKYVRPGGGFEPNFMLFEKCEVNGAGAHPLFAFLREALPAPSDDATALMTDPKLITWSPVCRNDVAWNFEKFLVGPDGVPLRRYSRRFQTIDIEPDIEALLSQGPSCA
# Summary of the method: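 Recombinant GPX1 (10 nM final) was preincubated with compound for 30 min at room temperature, then reacted with 1 mM GSH, 0.5 mM CHP, 0.5 mM NADPH and 100 nM glutathione reductase; NADPH fluorescence (340/450 nm) was read at 0 and 15 min.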
# [6] = biological target: Luciferin 4-monooxygenase (Photinus pyralis) (UniProt P08659); assay: Biochemical firefly luciferase enzyme assay for NPC (AID 624030);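 also: purified P. pyralis luciferase at 10 nM with luciferin and ATP substrate; series mostly up to about 59 µM; 0% = DMSO and -100% = full luciferase inhibition by PTC124 control; nearly all actives have a fitted effect of over 70% in size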
# Sequence of Luciferin 4-monooxygenase (Photinus pyralis) (P08659 whole entry, looked up): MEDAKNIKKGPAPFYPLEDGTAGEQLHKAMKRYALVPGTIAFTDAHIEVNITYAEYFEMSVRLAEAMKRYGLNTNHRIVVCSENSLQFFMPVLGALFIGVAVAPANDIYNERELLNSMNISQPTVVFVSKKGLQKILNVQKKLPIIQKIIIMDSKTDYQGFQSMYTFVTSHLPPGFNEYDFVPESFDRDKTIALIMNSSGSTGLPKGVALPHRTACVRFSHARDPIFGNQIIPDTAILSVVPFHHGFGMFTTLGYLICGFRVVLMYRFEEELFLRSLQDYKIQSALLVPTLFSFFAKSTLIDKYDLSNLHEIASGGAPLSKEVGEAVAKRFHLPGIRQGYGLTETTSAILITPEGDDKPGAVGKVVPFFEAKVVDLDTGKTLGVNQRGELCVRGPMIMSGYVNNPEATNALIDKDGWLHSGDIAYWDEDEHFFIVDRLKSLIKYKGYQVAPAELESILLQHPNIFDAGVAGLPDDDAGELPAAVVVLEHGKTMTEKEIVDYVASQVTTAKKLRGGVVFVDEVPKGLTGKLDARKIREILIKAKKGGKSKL
# Summary of the method: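 Counter-screen for direct inhibition of the luciferase enzyme by approved-drug library compounds, run at 10 nM enzyme in 50 mM Tris acetate (final). Luminescence was read within 5 min of enzyme-buffer addition and normalized to PTC124 versus DMSO (0%).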
# [7] = measured here: PEO1 parental Z-AUC
compound,measurement,setting,value
O=C(NO)c1ccc(C2=Nc3ccccc3Oc3ccccc32)cc1,Potency,[1],18.6 µM (active)
same,Potency,[2],2.95 µM (active)
same,Potency,[3],inactive
same,Z-AUC,[4],-0.476 (inactive)
same,Z-AUC,[4]; [7],-1.06
same,Z-AUC,[4]; measured here: PEO4 Z-AUC,-1.1
COc1ccc2c(c1)C(c1ccc(F)cc1)=C(CN1CCCC1)CO2,Potency,[1],inactive
same,Potency,[2],inactive
same,Potency,[5],inactive
same,Z-AUC,[4],-0.385 (inactive)
same,Z-AUC,[4]; [7],0.0924
same,Z-AUC,[4]; measured here: PEO4 Z-AUC,0.0293
Nc1nc(N)c2nc(-c3cccc(Cl)c3)c(N)nc2n1,Potency,[1],inactive
same,Potency,[2],1.05 µM (active)
same,Potency,[5],4.09 µM (active)
same,Z-AUC,[4],-0.747 (inactive)
same,Z-AUC,[4]; [7],-0.162
same,Z-AUC,[4]; measured here: PEO4 Z-AUC,-0.371
Nc1nc(F)nc2c1ncn2[C@@H]1O[C@H](COP(=O)(O)O)[C@@H](O)[C@@H]1O,Potency,[6],inactive
same,Potency,[1],inactive
same,Potency,[2],1.86 µM (active)
same,Potency,[5],inactive
same,Potency,[3],inactive
CN1C(=O)N[C@H](Cc2c[nH]c3c(Cl)cccc23)C1=O,Potency,[1],inactive
same,Potency,[2],inactive
same,Potency,[5],inactive
same,Potency,[3],inactive
same,Z-AUC,[4],0.358 (inactive)
same,Z-AUC,[4]; [7],0.688
same,Z-AUC,[4]; measured here: PEO4 Z-AUC,0.653
CCS(=O)(=O)N1CCC(C(C)n2c(C)c(C(=O)NCc3c(OC)cc(C)[nH]c3=O)c3ccccc32)CC1 (stereo not drawn),Potency,[1],inactive
same,Potency,[2],inactive
same,Potency,[5],inactive
same,Potency,[3],inactive
same,Z-AUC,[4],1.37 (inactive)
same,Z-AUC,[4]; [7],0.975
same,Z-AUC,[4]; measured here: PEO4 Z-AUC,0.959
C=C1C[C@@H]2CC[C@@]34C[C@H]5O[C@H]6[C@@H](O3)[C@H]3O[C@H](CC[C@@H]3O[C@H]6[C@H]5O4)CC(=O)C[C@@H]3[C@@H](OC)[C@@H](C[C@H](O)CN)O[C@H]3C[C@H]3O[C@@H](CC[C@@H]1O2)C[C@@H](C)C3=C,"activity change, negative = inhibition",[1],-7.19% [at 8.44 µM] (inactive)
same,Potency,[2],0.0014 µM (active)
same,Potency,[5],inactive
same,Potency,[3],inactive
same,Potency,[4],0.0089 µM (active)
same,Z-AUC,[4]; [7],-3.01
same,Z-AUC,[4]; measured here: PEO4 Z-AUC,-2.65
O=C(CCCCCCC(=O)N/N=C/c1ccc(N(c2ccccc2)c2ccccc2)cc1)NO,Potency,[1],18.6 µM (active)
same,Potency,[2],1.18 µM (active)
same,Z-AUC,[4],1.09 (inactive)
same,Z-AUC,[4]; [7],0.912
same,Z-AUC,[4]; measured here: PEO4 Z-AUC,0.729
CO[C@H]1/C=C/O[C@@]2(C)Oc3c(C)c(O)c4c(O)c(c5c(nc6cc(C)ccn65)c4c3C2=O)NC(=O)/C(C)=C\C=C\[C@H](C)[C@H](O)[C@@H](C)[C@@H](O)[C@@H](C)[C@H](OC(C)=O)[C@@H]1C,Potency,[1],inactive
same,Potency,[2],20.9 µM (active)
same,Potency,[5],inactive
same,Z-AUC,[4],-0.712 (inactive)
same,Z-AUC,[4]; [7],-1.19
same,Z-AUC,[4]; measured here: PEO4 Z-AUC,-1.09
C[C@H](NC(=O)[C@H]1NCC[C@@H]1O)c1ccc(-c2noc(CCC3CCCC3)n2)cc1,Potency,[1],inactive
same,Potency,[2],inactive
same,Potency,[5],inactive
same,Z-AUC,[4],0.833 (inactive)
same,Z-AUC,[4]; [7],0.65
same,Z-AUC,[4]; measured here: PEO4 Z-AUC,0.666
O=C1CC(c2c[nH]c3ccc(F)cc23)C(=O)N1 (stereo not drawn),Potency,[1],inactive
same,Potency,[2],inactive
same,Potency,[5],inactive
same,Z-AUC,[4],0.488 (inactive)
same,Z-AUC,[4]; [7],0.554
same,Z-AUC,[4]; measured here: PEO4 Z-AUC,0.655
Cc1c(F)cccc1NC(=O)Nc1ccc(Cl)c(S(=O)(=O)[C@H]2CCCNC2)c1O,Potency,[1],inactive
same,Potency,[2],inactive
same,Potency,[5],inactive
same,Potency,[3],inactive
same,Z-AUC,[4],1.68 (inactive)
same,Z-AUC,[4]; [7],1.25
same,Z-AUC,[4]; measured here: PEO4 Z-AUC,1.41
O=C(O)/C(S)=C/c1ccc(I)cc1,Potency,[1],inactive
same,Potency,[2],inactive
same,Z-AUC,[4],0.452 (inactive)
same,Z-AUC,[4]; [7],0.731
same,Z-AUC,[4]; measured here: PEO4 Z-AUC,0.789
O=C(NO)c1cnc(NC2(c3cccc(F)c3)CCCCC2)nc1,Potency,[1],inactive
same,Potency,[2],14.8 µM (active)
same,Potency,[3],inactive
same,Z-AUC,[4],-1.41 (inactive)
same,Z-AUC,[4]; [7],-0.775
same,Z-AUC,[4]; measured here: PEO4 Z-AUC,-0.635
Cc1cc(O)cc2c1[C@]1(C)CC[C@H]3C(C)(C)CCC[C@]3(C)[C@H]1C2,"activity change, negative = inhibition",[1],-19.8% [at 5.1 µM] (inactive)
same,"activity change, negative = viability loss",[2],-32.6% [at 4.96 µM] (inactive)
same,"activity, negative = inhibition",[5],-4.81% [at 4.49 µM] (inactive)
same,outcome,[3],inactive [at 4.52 µM]
same,Z-AUC,[4],1.24 (inactive)
same,Z-AUC,[4]; [7],0.915
same,Z-AUC,[4]; measured here: PEO4 Z-AUC,1
C=CC(=O)N1CC(N2CCN(C(=O)CNc3cc(C4(C)CC4)c(Cl)cc3O)CC2)C1,Potency,[1],inactive
same,Potency,[2],23.5 µM (active)
same,Potency,[5],inactive
same,Potency,[3],inactive
same,Z-AUC,[4],-0.243 (inactive)
same,Z-AUC,[4]; [7],-0.485
same,Z-AUC,[4]; measured here: PEO4 Z-AUC,-0.295
COCCNc1cc(NC(=O)N2CCCc3cc(CN4CCN(C)CC4=O)c(C=O)nc32)ncc1C#N,"activity change, negative = inhibition",[1],-1.84% [at 8.44 µM] (inactive)
same,"activity change, negative = viability loss",[2],3.8% [at 9.23 µM] (inactive)
same,outcome,[5],inactive [at 9.52 µM]
same,outcome,[3],inactive [at 9.73 µM]
same,Z-AUC,[4],0.715 (inactive)
same,Z-AUC,[4]; [7],0.498
same,Z-AUC,[4]; measured here: PEO4 Z-AUC,0.787
C=C1CCC[C@]2(C)C=C3OC(=O)C(C)=C3C[C@@H]12,Potency,[1],inactive
same,Potency,[2],inactive
same,Potency,[5],inactive
same,Potency,[3],inactive
same,Z-AUC,[4],0.206 (inactive)
same,Z-AUC,[4]; [7],-0.068
same,Z-AUC,[4]; measured here: PEO4 Z-AUC,-0.0438
CN1C(=O)[C@@H](NC(=O)c2cc(Cc3ccccc3)on2)COc2ccccc21,Potency,[1],inactive
same,Potency,[2],inactive
same,Potency,[5],inactive
same,Potency,[3],inactive
same,Z-AUC,[4],0.979 (inactive)
same,Z-AUC,[4]; [7],0.721
same,Z-AUC,[4]; measured here: PEO4 Z-AUC,1.08
O=c1ncccn1[C@@H]1O[C@H](CO)[C@@H](O)[C@H]1O,Potency,[1],inactive
same,Potency,[2],inactive
same,Potency,[5],inactive
same,Potency,[3],inactive
same,Z-AUC,[4],-0.938 (inactive)
same,Z-AUC,[4]; [7],-0.911
same,Z-AUC,[4]; measured here: PEO4 Z-AUC,-1.39
O=C(O)c1ccccc1-c1ccc(/C=c2\sc3nc4cc(Br)cnc4n3c2=O)o1,Potency,[1],inactive
same,Potency,[2],inactive
same,Potency,[5],inactive
same,Z-AUC,[4],-0.492 (inactive)
same,Z-AUC,[4]; [7],-0.865
same,Z-AUC,[4]; measured here: PEO4 Z-AUC,-0.895
